Laboratory results: PubChem BioAssay AID1159580 (chemical genetic matrix, 2015)
In all, about 5,500 compounds went through this assay and about 2,000 (36%) were called active. About 18% were inconclusive and are not listed. No stated cut-off is given here; in the data, active means normalized growth mostly below about 0.91 (no sharp cut-off); inconclusive means no clear call, values can overlap the other calls; inactive means mostly above about 0.92. The list shows a part of the results.

Assay: chemical genetic growth profiling, strain panel (AID 1159580);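 further: tested at 20 µM; growth read once vehicle control cultures reached saturation at 30 °C; 1 = growth at the plate median or of vehicle wells; lower values mean less growth of the strain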
Settings: growth OD

Measured: normalized growth

CC(C)(C)CC(C)(C)c1ccc(O)c(Cc2ccc(Cl)cc2Cl)c1
active: S. cerevisiae deletion strains, locus YOR270C, strain vph1, active compounds read low 0.766
inactive: S. cerevisiae deletion strains, locus YJR075W, strain HOC1, active compounds read low 1.01 | S. cerevisiae deletion strains, locus YKL009W, strain mrt4, active compounds read low 1.01 | S. cerevisiae deletion strains, locus YKL068W, active compounds read low 1.02 | S. cerevisiae deletion strains, locus YKL085W, strain MDH1 (second series), active compounds read low 1.01 | S. cerevisiae deletion strains, locus YKL085W, strain MDH1, active compounds read low 1.01 | S. cerevisiae deletion strains, locus YKL160W, strain elf1, active compounds read low 1 | S. cerevisiae deletion strains, locus YKL190W, strain CNB1, active compounds read low 1 | S. cerevisiae deletion strains, locus YKR001C, strain vps1, active compounds read low 1.01 | S. cerevisiae deletion strains, locus YKR026C, strain gcn3, active compounds read low 1.02 | S. cerevisiae deletion strains, locus YKR091W, strain srl3, active compounds read low 1.02 | S. cerevisiae deletion strains, locus YLL001W, strain dnm1, active compounds read low 1.04 | S. cerevisiae deletion strains, locus YLL026W, active compounds read low 1.01 | S. cerevisiae deletion strains, locus YLL041C, strain sdh2, active compounds read low 1.02 | S. cerevisiae deletion strains, locus YLR027C, strain aat2, active compounds read low 1.01 | S. cerevisiae deletion strains, locus YLR039C, strain RIC1, active compounds read low 0.985 | S. cerevisiae deletion strains, locus YLR058C, strain SHM2, active compounds read low 1.01 | S. cerevisiae deletion strains, locus YLR102C, strain apc9, active compounds read low 1.01 | S. cerevisiae deletion strains, locus YLR113W, strain HOG1, active compounds read low 1.03 | S. cerevisiae deletion strains, locus YLR221C, strain rsa3, active compounds read low 0.995 | S. cerevisiae deletion strains, locus YLR258W, strain gsy2, active compounds read low 1.02 | S. cerevisiae deletion strains, locus YLR262C, strain YPT6 (second series), active compounds read low 0.981 | S. cerevisiae deletion strains, locus YLR262C, strain YPT6, active compounds read low 0.974 | S. cerevisiae deletion strains, locus YLR268W, strain sec22, active compounds read low 1.01 | S. cerevisiae deletion strains, locus YLR320W, strain mms22, active compounds read low 1.02 | S. cerevisiae deletion strains, locus YLR330W, strain CHS5, active compounds read low 0.999 | S. cerevisiae deletion strains, locus YLR342W, strain FKS1 (second series), active compounds read low 0.995 | S. cerevisiae deletion strains, locus YLR342W, strain FKS1, active compounds read low 1.01 | S. cerevisiae deletion strains, locus YLR357W, strain rsc2, active compounds read low 1.05 | S. cerevisiae deletion strains, locus YLR370C, strain arc18, active compounds read low 1.03 | S. cerevisiae deletion strains, locus YLR371W, strain rom2, active compounds read low 1.01 | S. cerevisiae deletion strains, locus YLR384C, strain iki3, active compounds read low 1.03 | S. cerevisiae deletion strains, locus YLR418C, strain cdc73, active compounds read low 1.02 | S. cerevisiae deletion strains, locus YML016C, strain PPZ1, active compounds read low 1.01 | S. cerevisiae deletion strains, locus YML032C, strain rad52, active compounds read low 1.02 | S. cerevisiae deletion strains, locus YML120C, strain ndi1, active compounds read low 1 | S. cerevisiae deletion strains, locus YML124C, strain tub3, active compounds read low 1.02 | S. cerevisiae deletion strains, locus YMR058W, strain fet3, active compounds read low 1.01 | S. cerevisiae deletion strains, locus YMR078C, strain ctf18, active compounds read low 1.01 | S. cerevisiae deletion strains, locus YMR125W, strain sto1, active compounds read low 1.02 | S. cerevisiae deletion strains, locus YMR129W, active compounds read low 0.998 | S. cerevisiae deletion strains, locus YMR205C, strain PFK2, active compounds read low 1.01 | S. cerevisiae deletion strains, locus YMR223W, strain ubp8, active compounds read low 1.01 | S. cerevisiae deletion strains, locus YMR231W, strain pep5, active compounds read low 1.03 | S. cerevisiae deletion strains, locus YMR263W, strain SAP30, active compounds read low 0.998 | S. cerevisiae deletion strains, locus YMR307W, strain GAS1, active compounds read low 0.972 | S. cerevisiae deletion strains, locus YNL067W, strain RPL9B, active compounds read low 1.01 | S. cerevisiae deletion strains, locus YNL071W, strain lat1, active compounds read low 1.03 | S. cerevisiae deletion strains, locus YNL128W, strain TEP1, active compounds read low 1.02 | S. cerevisiae deletion strains, locus YNL153C, strain GIM3, active compounds read low 1 | S. cerevisiae deletion strains, locus YNL183C, strain NPR1, active compounds read low 0.973 | S. cerevisiae deletion strains, locus YNL209W, strain ssb2, active compounds read low 1.02 | S. cerevisiae deletion strains, locus YNL233W, strain BNI4, active compounds read low 1.01 | S. cerevisiae deletion strains, locus YNL248C, strain rpa49, active compounds read low 1.01 | S. cerevisiae deletion strains, locus YNL250W, strain rad50, active compounds read low 1.02 | S. cerevisiae deletion strains, locus YNL271C, strain bni1, active compounds read low 1.02 | S. cerevisiae deletion strains, locus YNL298W, strain CLA4, active compounds read low 1.03 | S. cerevisiae deletion strains, locus YNL307C, strain MCK1, active compounds read low 1.02 | S. cerevisiae deletion strains, locus YNL322C, strain KRE1 (second series), active compounds read low 1.02 | S. cerevisiae deletion strains, locus YNR049C, strain mso1, active compounds read low 1.02 | S. cerevisiae deletion strains, locus YNR052C, strain pop2, active compounds read low 1.01 | S. cerevisiae deletion strains, locus YOL006C, strain TOP1, active compounds read low 0.836 | S. cerevisiae deletion strains, locus YOL012C, strain htz1 0.945 | S. cerevisiae deletion strains, locus YOL147C, strain pex11, active compounds read low 1.02 | S. cerevisiae deletion strains, locus YOR001W, strain rrp6, active compounds read low 1.01 | S. cerevisiae deletion strains, locus YOR061W, strain CKA2, active compounds read low 1.01 | S. cerevisiae deletion strains, locus YOR069W, strain VPS5, active compounds read low 1.01 | S. cerevisiae deletion strains, locus YOR070C, strain gyp1, active compounds read low 1.01 | S. cerevisiae deletion strains, locus YOR080W, strain dia2, active compounds read low 1.03 | S. cerevisiae deletion strains, locus YOR083W, strain WHI5, active compounds read low 0.989 | S. cerevisiae deletion strains, locus YOR106W, strain vam3, active compounds read low 0.988 | S. cerevisiae deletion strains, locus YOR136W, strain idh2, active compounds read low 1.02 | S. cerevisiae deletion strains, locus YOR144C, strain elg1, active compounds read low 1.01 | S. cerevisiae deletion strains, locus YOR184W, strain ser1, active compounds read low 1.01 | S. cerevisiae deletion strains, locus YOR231W, strain MKK1, active compounds read low 1.03 | S. cerevisiae deletion strains, locus YOR265W, strain rbl2, active compounds read low 1.01 | S. cerevisiae deletion strains, locus YOR290C, strain snf2, active compounds read low 1.02 | S. cerevisiae deletion strains, locus YOR316C, strain cot1, active compounds read low 1.01 | S. cerevisiae deletion strains, locus YPL051W, strain arl3, active compounds read low 1 | S. cerevisiae deletion strains, locus YPL078C, strain atp4, active compounds read low 1.02 | S. cerevisiae deletion strains, locus YPL106C, strain sse1, active compounds read low 1.04 | S. cerevisiae deletion strains, locus YPL240C, strain hsp82, active compounds read low 1 | S. cerevisiae deletion strains, locus YPL241C, strain CIN2, active compounds read low 1 | S. cerevisiae deletion strains, locus YPL256C, strain CLN2, active compounds read low 1.04 | S. cerevisiae deletion strains, locus YPR119W, strain clb2, active compounds read low 1.01 | S. cerevisiae deletion strains, locus YPR141C, strain kar3, active compounds read low 1.01 | S. cerevisiae deletion strains, locus YPR163C, strain tif3, active compounds read low 1.02 | S. cerevisiae deletion strains, locus YPR167C, strain met16, active compounds read low 1.02 | S. cerevisiae deletion strains, strain wtn01, active compounds read low 1.01 | S. cerevisiae strains, strain wild type, active compounds read low 1
